From PubChem BioAssay (NCI)
This is part of a sample that, as a whole, favours compounds with a hit. Of some 83,000 tested, about 20% had one in any assay.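 Single-dose data. Exposure time 48 hours. Values below 10 considered active.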 Unmarked numbers belong to inactive results. Calls of active or inactive are those of the source.

How the values were obtained:
Assay in all cases: NCI-60 one-dose screen, 48 h (100 = growth as untreated, 0 = no growth, -100 = all killed)
Conditions in all cases: 10 µM unless noted
HT29 colon = system: HT29 colon
SNB-75 CNS = system: SNB-75 CNS
SNB-19 CNS = system: SNB-19 CNS
U251 CNS = system: U251 CNS
PC-3 prostate = system: PC-3 prostate
SK-MEL-5 melanoma = system: SK-MEL-5 melanoma
UACC-62 melanoma = system: UACC-62 melanoma
LOX IMVI melanoma = system: LOX IMVI melanoma
SK-MEL-28 melanoma = system: SK-MEL-28 melanoma
SK-MEL-2 melanoma = system: SK-MEL-2 melanoma

SMILES | growth (HT29 colon) | growth (SNB-75 CNS) | growth (SNB-19 CNS) | growth (U251 CNS) | growth (PC-3 prostate) | growth (SK-MEL-5 melanoma) | growth (UACC-62 melanoma) | growth (LOX IMVI melanoma) | growth (SK-MEL-28 melanoma) | growth (SK-MEL-2 melanoma)
C=C1c2c(C)nn(-c3ccc(C#CCOC4OC(CO)C(O)C(O)C4O)cc3)c2N(C)C23C[C@H]1C1(C)c4c(C)nn(-c5ccc(C#CCOC6OC(CO)C(O)C(O)C6O)cc5)c4N(C)C(C)(C[C@H]12)C3 (stereo not given in full) | 8.04% (active) | 6.04% (active) | 2.15% (active) | -35% (active) | -26.1% (active) | -74.7% (active) | -36.7% (active) | -42.4% (active) | 5.91% (active) | -43.5% (active)
CC(C)[C@]12O[C@H]1[C@@H]1O[C@]13[C@]1(O[C@H]1C[C@H]1C4=C(CC[C@@]13C)C(=O)OC4)[C@@H]2OC(=O)CN(C)C | 0.899% (active) | -65.4% (active) | 23% | 15.4% | 19.6% | -20.1% (active) | -34.8% (active) | – | 1.04% (active) | -60% (active)
CCC(CCC(C)C1CCC2C3CC=C4CC(O)CCC4(C)C3CCC12C)C(C)C (stereo not given) (tested in a mixture with another compound) | 98.9% | 119% | 98.6% | 90.2% | 45.8% | 96% | 95% | – | 91.7% | 24.3%
N#Cc1c2ccccc2c2n1-c1ccccc1OC(c1ccccc1)C2=O (stereo not given) | 23.1% | 24.2% | 23.5% | 17.9% | 32.1% | 10.6% | – | 9.92% (active) | 93.8% | 59.9%
COc1ccc(OC)c(/C=C/c2nc(=S)n(-c3ccc(Cl)cc3)[nH]2)c1 | 65.4% | 42.5% | 51.2% | 53.3% | 58.6% | 32.5% | 42.8% | – | 72.7% | 71.2%
COc1ccc(/C(=C2\O[C@@H]([C@H](O)CO)[C@H]3OC(C)(C)O[C@@H]23)c2cc(OC)c(OC)c(OC)c2)cc1O | 111% | 55.9% | 76.8% | 90.6% | 51.8% | 74.3% | 95.1% | – | – | 77.5%
COc1ccc(COC(C)=O)cc1 | 113% | 114% | 114% | 107% | 95.3% | 108% | 111% | – | 113% | 113%
COC(=O)[C@]12CC[C@@H](C)[C@H](C)[C@@H]1C1=CC[C@@H]3[C@@]4(C)C=C(O)C(=O)[C@@]5(C)COC(=C54)C[C@@]3(C)[C@]1(C)CC2 | -70.6% (active) | 12.7% | -26.5% (active) | -74.9% (active) | -71.2% (active) | -98.1% (active) | – | -98.8% (active) | -56.9% (active) | -62.8% (active)
Cc1ccc(C(O)C2=CC(=O)c3ccccc3C2=O)cc1 (stereo not given) | 107% | 92.3% | 102% | 96% | 89.4% | 97.7% | 90.5% | – | 112% | 116%
CCC1(c2ccccc2)Oc2ccccc2-n2c(C#N)c3ccccc3c2C1=O (stereo not given) | 96.8% | 95.9% | 106% | 96.7% | 93.8% | 100% | – | 103% | 114% | 103%
COc1cc(C2NC(c3ccc(Cl)cc3)C(C)/C(=N/NC(N)=S)C2C)cc(OC)c1OC (stereo not given) | 64.7% | 81% | 78.2% | 73.4% | 73.8% | 79.4% | 94% | – | 108% | 83.6%
COc1cc(C2=NN(C(C)=O)C(c3ccc(OC(C)=O)cc3OC(C)=O)O2)c(OC(C)=O)c2ccccc12 (stereo not given) | 29.9% | 50.4% | 36.7% | 15.7% | 42.9% | 7.09% (active) | – | 2.78% (active) | 23.7% | 24.9%
COc1cc2c(cc1OC)C1CCN3C(=O)CCC3N1CC2 (stereo not given) | 109% | 105% | 111% | 112% | 107% | 113% | 97% | – | 110% | 119%
CC1(C)OC(=O)C(=Cc2ccccc2Br)C(=O)O1 | 103% | 81.8% | 94.3% | 96.8% | 92.5% | 97.6% | – | 94.1% | 115% | 97.6%
COc1cccc2c1C(=O)c1c(O)c3c(c(O)c1C2=O)C[C@@](O)(/C(C)=N/NC(=O)c1cccc([N+](=O)[O-])c1)C[C@@H]3OC1CC(N)C(O)C(C)O1 (stereo not given in full) | -53.7% (active) | -34.2% (active) | -20.8% (active) | -29% (active) | -35% (active) | -100% (active) | -93.9% (active) | – | -66.7% (active) | -73.6% (active)
O=C(/C(=C/c1ccc([N+](=O)[O-])cc1)c1ccccc1)c1ccccc1 | 44.1% | 70.6% | 75.9% | 52.6% | 59.1% | 43.6% | – | 5.01% (active) | 97.9% | 24.9%
Fc1ccc(-c2nnc(/C=C/c3cn(-c4ccccc4)nc3-c3ccccc3)o2)cc1 | 88.5% | 88.2% | 108% | 82.1% | 95.2% | 105% | – | 83.5% | 98.9% | 103%
COc1cc2c(C#N)n3c(c2cc1OC)C(=O)C(c1ccccc1)Oc1ccccc1-3 (stereo not given) | 50.2% | 52.5% | 41.1% | 24.4% | 33.4% | 25.5% | – | 22.2% | 93.3% | 64.8%
COc1ccc(-c2c3c(nn2-c2ccc(N)cc2)CCc2cnoc2-3)cc1OC | 93.6% | 79.4% | 90.3% | 89.1% | 64.3% | 76% | 80% | – | 116% | 101%
COc1ccc(-c2csc(NC(=O)c3cc(O)c(O)c(O)c3)n2)cc1 | 92.3% | 58.8% | 59.9% | 45.6% | 68.4% | 51% | – | 50.6% | 89.1% | 71.4%
Cc1cc(C(C)(C)C)cc(C)c1CC1=NCCN1 | 105% | 97% | 106% | 106% | 91% | 96.7% | – | 95% | 116% | 113%
COC(=O)[C@]12CC[C@@H](C)[C@H](C)[C@@H]1C1=CC[C@@H]3[C@@]4(C)C[C@@H](OC(=O)c5ccco5)[C@H](O)[C@@](C)(CO)[C@@H]4[C@H](O)C[C@@]3(C)[C@]1(C)CC2 | -92.8% (active) | -84.4% (active) | -71% (active) | -85.2% (active) | -100% (active) | -99.9% (active) | – | -99.4% (active) | -84.6% (active) | -77.7% (active)
COc1cc(/C=C/C(=O)Nc2ccc3c(c2)/C(=C\c2cccn2C)C(=O)N3)cc(OC)c1OC | 53.9% | 9.39% (active) | 65.3% | 52.4% | 59.9% | 18.2% | – | 41.4% | 63.1% | 25.1%
Nc1ccc(S(=O)(=O)Nc2ncccn2)cc1 | 105% | 102% | 105% | 106% | 97.7% | 108% | – | 102% | 118% | 106%
O=C(Nc1nc(-c2ccc(Cl)cc2)cs1)c1cc(O)c(O)c(O)c1 | 71.9% | 36.7% | 25.9% | 23.5% | 46.9% | 24.6% | – | 1.72% (active) | 42.9% | 31.9%
